Inconclusive results are not listed. Where a call stands in place of a potency, no number is given. The source made the active and inactive calls. Calls come from the whole dose curve; as a rule, active = well fitted inhibition curve with a large enough effect; inconclusive = small, poorly fitted or top-dose-only effect; inactive = no such curve, though single readings can be large or run the other way.
Potency is the fitted concentration of half-maximal effect.

Tumor susceptibility gene 101 protein (Homo sapiens), sequence (Q99816 whole entry, looked up, the tested form may be a part): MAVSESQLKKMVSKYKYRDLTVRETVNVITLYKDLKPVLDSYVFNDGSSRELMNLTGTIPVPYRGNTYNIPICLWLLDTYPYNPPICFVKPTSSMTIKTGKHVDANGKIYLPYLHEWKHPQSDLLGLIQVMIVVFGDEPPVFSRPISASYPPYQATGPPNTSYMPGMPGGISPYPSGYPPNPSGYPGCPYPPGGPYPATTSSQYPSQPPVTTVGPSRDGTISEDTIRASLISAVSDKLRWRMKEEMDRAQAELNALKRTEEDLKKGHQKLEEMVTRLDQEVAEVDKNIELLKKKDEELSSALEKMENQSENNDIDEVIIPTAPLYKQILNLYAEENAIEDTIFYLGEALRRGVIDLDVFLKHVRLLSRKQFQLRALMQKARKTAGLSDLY

This test concerns the target Tumor susceptibility gene 101 protein (Homo sapiens) (UniProt Q99816). Kind of test: qHTS Assay for Iinhibitors of HIV-1 Budding by Blocking the Interaction of PTAP/TSG101: Hit Validation in TR assay. The settings on record: Tsg101 binding domain + Texas Red-labeled PTAP peptide, fluorescence polarization, 20 min; series mostly up to 57.5 µM. In outline:
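Texas Red-PTAP peptide (50 nM) binding to Tsg101 binding domain (10 uM), both final, in pH 7.5 HEPES buffer, read as polarization after 20 min at room temperature; compounds pinned before peptide addition.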
(In general: qHTS replaces the single test concentration by a dilution series.)
For the compound `O=C(CN1C(=O)NC(Cc2c[nH]c3ccccc23)C1=O)Nc1ccccc1C(F)(F)F` (centres undefined), the Potency result was “inactive”. With `COc1ncnc2c1NC1=C(S2)C(=NCCC(=O)O)CC(C)(C)C1` the entry was “inactive”. With `O=C(CCN1C(=O)/C(=C/c2ccco2)SC1=S)Nc1ccc(O)cc1C(=O)O` the entry was “inactive”; with `CC(=O)c1ccc(N2C(=O)C3C(C2=O)C(C(=O)c2ccc(Cl)cc2)N2CCCC32)cc1` (centres undefined), “inactive”. In the case of `O=c1oc2ccccc2nc1/C=C(\O)c1ccc(Br)cc1` it was “inactive”. Turning to `O=c1c(-c2cc3ccccc3o2)[n+]([O-])c2ccccc2n1OCc1ccccn1`, the Potency entry was “inactive”. `CN(N=Nc1ccc([N+](=O)[O-])cc1)c1ccccc1`: the Potency entry is “inactive”.

Turning to `COC(=O)C[n+]1cccc2ccccc21`, the Potency result was “inactive”. In the case of `Cc1ccc(N2C(=O)C3C(C(=O)c4ccccc4)=NN(c4ccccc4)C3C2=O)cc1` (centres undefined) it was “inactive”; in that of `O=C1Nc2ccc(F)cc2C12Nc1ccccc1-c1nnc(SCc3ccccc3)nc1O2` (centres undefined), “inactive”; in that of `Nc1ccc2c(c1)C/C(=C/c1ccco1)C2=O`, “inactive”. With `O=C(NC1CCCCC1)c1cccc2c1C(=O)c1ccc(N3CCC(Cc4ccccc4)CC3)cc1S2(=O)=O` the entry was “inactive”; with `O=c1ccc2cc3c4c(c2o1)CCCN4CCC3`, “inactive”.

As for `Cc1ccc2c(c1)c1nc3ccccc3nc1n2C`, the Potency entry was “inactive”. With `COc1ccc(/C=c2\s/c(=C/C(=O)c3ccc(C)cc3)[nH]c2=O)c(OC)c1` the entry was “inactive”; with `COc1ccccc1NC(=O)c1sc2nc(Cc3ccccc3)cc(C(F)(F)F)c2c1N`, “inactive”. On to `Cc1ccc[n+](-c2nc([O-])sc2C=O)c1`, for which the Potency entry was “inactive”.

For `Cc1nc2nc(-c3cccs3)cn2nc1C`, the Potency result was “inactive”.

For `CCN1C(=O)c2cccc3c(N)ccc(c23)C1=O`, the Potency result is “inactive”. For the compound `CC(C)(C)c1cc[n+](-c2[nH]c(=O)sc2/C=N/NC(=O)c2ccccc2[O-])cc1`, the Potency result was “inactive”. In the case of `Cc1cccc(N=Nc2c(O)[nH]c3ccc(F)cc23)c1` it was “inactive”.

Regarding `CCCN1C(=O)/C(=C\C=C2\N(CC)c3ccccc3C2(C)C)SC1=S`, the Potency result was “inactive”. Consider `COc1ccc(Nc2nc(-c3cccnc3)nc3ccccc23)cn1`, for which the Potency entry is “inactive”. In the case of `O=C(Nc1nc2c(s1)CN(Cc1ccccc1)CC2)c1cccc(S(=O)(=O)N2CCc3ccccc32)c1` it was “inactive”; in that of `Nc1ccc(-c2c3ccc(=O)cc-3oc3cc(O)ccc23)cc1C(=O)O`, 36.6 µM (active). In the case of `CN1CC=C2C(C#N)=C(N)C(C#N)(C#N)C(Cc3ccccc3)C2C1` (centres undefined) it was “inactive”; in that of `CCC/C(C#Cc1ccc(N(C)C)cc1)=C1/c2ccccc2C(=O)N1c1ccccc1`, “inactive”. With `COC(=O)c1c(NC(=O)CC2Nc3cc(C)c(C)cc3NC2=O)sc(C)c1C` (centres undefined) the figure was 2.91 µM (active); with `CC1CCN(c2ccc3c(c2)S(=O)(=O)c2cccc(C(=O)NCc4cccc(F)c4)c2C3=O)CC1`, “inactive”; with `O=C1/C(=N\S(=O)(=O)c2cccs2)C([n+]2cccc(Cc3ccccc3)c2)=C([O-])c2ccccc21`, “inactive”.

Turning to `CCN(c1ccc(N=Cc2c(O)n(Cc3ccc(OC)cc3)c(=O)c3ccccc23)cc1)C(C)C`, the Potency entry was “inactive”. In the case of `c1ccc2[nH]c3cc4ncnc4cc3nc2c1` it was “inactive”; in that of `O=C1c2ccccc2S(=O)(=O)c2cc(N3CCN(C(=O)c4ccccc4)CC3)ccc21`, “inactive”; in that of `CCOC(=O)Cn1c(=NC(=O)c2ccc([N+](=O)[O-])s2)sc2ccccc21`, “inactive”.

As for `O=C(CN1C(=O)c2ccccc2S1(=O)=O)Nc1ncc(Cl)cc1Cl`, the Potency result was “inactive”. With `CN1CCCc2cc3c(C(F)(F)F)cc(=O)oc3nc21` the entry was “inactive”; with `OCCN(CCO)c1nc(N2CCCCC2)c2nc(N(CCO)CCO)nc(N3CCCCC3)c2n1`, “inactive”. In the case of `O=C1c2ccccc2C(=O)c2c1ccc(O)c2O` it was “inactive”; in that of `CC(=O)N1c2ccccc2C(=O)C1N1CCCCC1` (centres undefined), “inactive”.

The values above are taken from PubChem BioAssay AID651599 (National Center for Advancing Translational Sciences (NCATS), 2012).
